Assay results: PubChem BioAssay AID1845 (The Scripps Research Institute Molecular Screening Center, 2009)
The campaign covered roughly 290,000 compounds. About 490 (0.17%) were called active. What follows is part of a selection rich in actives, with near analogues and random picks from the rest. Unmarked numbers belong to inactive results. Rule as the data show it: active = inhibition above about 37%; inactive = the rest.

experiment: compounds displacing fluorescent DNA intercalator, primary screen, artefact control for HCV NS3 helicase inhibitor project, biochemical, FID fluorescence (AID 1845); conditions: DNA fluorescent intercalator displacement, at 7.9 µM, active compounds read high;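 also: 0% = vehicle and 100% = reference compound; higher means more ethidium bromide displaced from hairpin DNA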

Row | SMILES | inhibition
1 | COc1ccc(NC(=O)CN2C(=O)COc3ccc(S(=O)(=O)N4CCOCC4)cc32)c(OC)c1 | -13.3%
2 | COCCCN1C(=O)C(=O)/C(=C(/O)c2ccc(S(=O)(=O)N3CCOCC3)cc2)C1c1ccc(F)cc1 (configuration not stated) | -50.7%
3 | Cc1ccccc1C(=O)N1CCN(c2ccc(NC(=O)c3cccs3)cc2)CC1 | -49.5%
4 | COc1ccc(C(=O)N2CCCCC2C(=O)Nc2ccc(-n3nc(C)cc3C)cc2)o1 (configuration not stated) | -43.5%
5 | COc1ccc(-c2noc(CCCC(=O)NC3CCCC3)n2)cc1OC | -34.4%
6 | CCN(CC(=O)Nc1ccccc1OC)C(=O)Cn1cnc2ccccc2c1=O | -5.22%
7 | CCc1ccc(NC(=O)COC(=O)c2cccs2)cc1 | -15%
8 | CCn1c(=O)c(C(=O)NCc2ccc3c(c2)OCO3)c(O)c2ccccc21 | -4.83%
9 | COc1ccc(CC(=O)Nc2cc(S(=O)(=O)N3CCCCC3)ccc2N2CCN(C)CC2)cc1 | 39.2% (active)
10 | C=CCOc1ccc(/C=C/C(=O)OCC(=O)NC2CCCCCC2)cc1 | -19.4%
11 | COC(=O)c1c(NC(=O)C(=O)N2CCCCC2)sc2c1CC(C)(C)OC2 | -42.8%
12 | OC(CN=c1sc2ccccc2n1CC(O)COc1ccccc1)COc1ccccc1 (configuration not stated) | -11.1%
13 | Cn1c(=O)n(C)c2cc(S(=O)(=O)Nc3ccc(F)cc3)ccc21 | -0.97%
14 | CCOC(=O)c1c(NC(=S)NC(=O)c2ccco2)sc2c1CCCC2 | 0.98%
15 | Cn1c(=N)n(CC(O)c2ccccc2)c2ccccc21 (configuration not stated) | 2.17%
16 | C#CCOCCOCCOCCNc1nc(N2CCN(C(=O)[C@H](C(C)C)n3cc(CCO)nn3)CC2)nc(N2CCN(C(=O)[C@H](C(C)C)n3cc(CCO)nn3)CC2)n1 | -49.9%
17 | CC(C)C[C@H]1CN=C(Nc2ccccc2)N1CC1CCCCC1 | 3.71%
18 | CC1CC(C)CN(CCCNC(=O)Cn2ncc3c([nH]c4ccccc43)c2=O)C1 (configuration not stated) | 5.73%
19 | O=C(Nc1ccc(C(=O)N2CCCCC2)cc1)c1cccc([N+](=O)[O-])c1 | -20.2%

Row | SMILES | inhibition
20 | CCC1CCCCN1CCCNC(=O)C1CCC(Cn2c(=O)[nH]c3ccccc3c2=O)CC1 (configuration not stated) | 2.92%
21 | COc1ccc(-c2noc(C(C)NS(=O)(=O)c3ccc(NC(C)=O)cc3)n2)cc1 (configuration not stated) | -8%
22 | COc1cccc(NC(=O)N2C3CCCC2CC(NC(C)=O)C3)c1 (configuration not stated) | -3.46%
23 | Cc1cccc(OCC(O)Cn2c(=N)n(CCN3CCOCC3)c3ccccc32)c1 (configuration not stated) | 18.2%
24 | Cc1ccc2c(c1)N(CC(=O)N1CCC(O)CC1)C(=O)CO2 | -5.64%
25 | COc1ccccc1N(CC(=O)Nc1ccccc1C(=O)N1CCCC1)S(C)(=O)=O | -10.3%
26 | CCCCc1nc(SCC(=O)Nc2nnc(C(C)C)s2)n[nH]1 | -16.5%
27 | CCc1cc(=O)oc2c(C)c(OCC(=O)N3CC[C@@]4(O)CCCC[C@H]4C3)ccc12 | -29.5%
28 | COc1ccc(NC(=O)CSc2nc3ccccc3c(=O)n2C)cc1 | -13.4%
29 | Clc1cc(NC2CCCCC2)ncn1 | -15.2%
30 | CCN(CC)S(=O)(=O)c1ccc(N2CCOCC2)c(NC(=O)C2CSC3(C)CCC(=O)N23)c1 (configuration not stated) | -32.7%
31 | CN(C)C(=O)c1ccc(NC(=O)c2ccccc2-c2ccccc2)cc1 | -15.1%
32 | CCc1c(C)c2ccc(OC3CCCCC3=O)cc2oc1=O (configuration not stated) | -19.1%
33 | CCc1ccc(C(CNc2nc(C(F)(F)F)nc3ccccc23)N(C)C)cc1 (configuration not stated) | 39.5% (active)
34 | Cc1nnc(SCC(=O)N2c3ccccc3C(C)(c3ccc(Cl)cc3)CC2(C)C)s1 (configuration not stated) | -27.2%
35 | CCN(CC(=O)NCc1cccs1)C(=O)c1cccc(S(=O)(=O)Nc2ccccc2OC)c1 | -11.7%
36 | COC(=O)c1ccc(/C=N/NC(=O)C(=O)N2CCCCCC2)cc1 | -24.6%
37 | Cc1ccc(S(=O)(=O)NC2CCCCCC2)cc1C(N)=O | -7.28%
38 | Cc1ccn(CCC(=O)N2c3ccccc3CC2C)n1 (configuration not stated) | -9.3%

Row | SMILES | inhibition
39 | O=CN1CCN(C(=O)c2ccc3c(c2)OCO3)CC1 | -1.4%
40 | COc1cccc(CNc2nc(C(F)(F)F)nc3ccccc23)c1 | -5.57%
41 | O=S(=O)(NCC1CC1)c1ccc(F)c(Cl)c1 | -2.55%
42 | CN(C)C(=O)CCC(=O)N1CCCCC1C(=O)Nc1ccc(Oc2ccccc2F)cc1 (configuration not stated) | -34%
43 | COc1cccc(NC(=O)Cn2cnc3sc(C)c(S(=O)(=O)N4CCN(C)CC4)c3c2=O)c1 | 26.6%
44 | CC(CN1CCCCC1)c1ccccc1 (configuration not stated) | 4.77%
45 | Cc1cc(C)c2nc(SCCC#N)nc(C)c2c1 | -17%
46 | OCCN1CCN(c2nnc(-c3ccccc3)c3ccccc23)CC1 | -5.67%
47 | COc1ccccc1N1CCN(c2ncnc3sc(C)c(-c4ccccc4)c23)CC1 | -38.6%
48 | CCC1CCCCN1CCCNC(=O)c1cc2c(Cl)nc3ccccc3c2s1 (configuration not stated) | 43.6% (active)
49 | COc1ccc(/C=C2\SC(=O)N(CCC(=O)NC3CCS(=O)(=O)C3)C2=O)cc1 (configuration not stated) | -25.1%
50 | CCCc1cc(=O)oc2c(C)c(OCC(=O)Nc3ccccn3)ccc12 | -23.4%
51 | CC(C)(C)c1ccc(/C=C/C(=O)NCCCn2ccnc2)cc1 | 4.7%
52 | O=C(CNC(=O)[C@@H]1Cc2ccccc2CN1)NC1CCCCC1 | 0.62%
53 | Cc1cc(C)c2c(n1)nn1c(N3CCOCC3)cc(C)nc21 | -11.1%
54 | NS(=O)(=O)c1ccc(CCNc2nc(C(F)(F)F)nc3ccccc23)cc1 | -2.69%
55 | Nc1nc(Nc2ccccc2)nc(NCCO)c1[N+](=O)[O-] | -6.38%
56 | CC(C)(C)OC(=O)CNC(=O)c1[nH]cnc1C(=O)N[C@@H](Cc1ccccc1)C(=O)OCc1ccccc1 | -34.4%
57 | COc1ccc(OC)c(NC(=O)CN(Cc2ccc(Cl)cc2)S(C)(=O)=O)c1 | -26.1%
